Data as given in PubChem BioAssay AID1159580 (chemical genetic matrix, 2015).
Where “and” joins values, the source holds several entries; their conditions need not be identical. Identical values can stand only once. The campaign covered roughly 5,500 compounds. About 2,000 (36%) were called active. Not shown: some 18% with an inconclusive outcome. Rule as the data show it: active = normalized growth mostly below about 0.91 (no sharp cut-off); inconclusive = no clear call, values can overlap the other calls; inactive = mostly above about 0.92. The list shows a part of the results.

Assay: chemical genetic growth profiling, strain panel (AID 1159580);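 also: tested at 20 µM; growth read once vehicle control cultures reached saturation at 30 °C; 1 = growth at the plate median or of vehicle wells; lower values mean less growth of the strain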
Settings: S. cerevisiae deletion strains, growth OD

Measured: normalized growth

C[C@](N)(Cc1ccc(O)c(O)c1)C(=O)O
inactive: locus YAL013W, strain DEP1, stronger effect = lower value 0.962 | locus YAL021C, strain ccr4, stronger effect = lower value 0.999 | locus YAL026C, strain drs2, stronger effect = lower value 0.968 | locus YAL030W, strain snc1, stronger effect = lower value 0.967 | locus YBL061C, strain skt5, stronger effect = lower value 0.971 | locus YBR009C, strain hhf1, stronger effect = lower value 0.964 | locus YBR021W, strain FUR4, stronger effect = lower value 1.03 | locus YBR023C, strain chs3, stronger effect = lower value 0.957 | locus YBR171W, strain sec66, stronger effect = lower value 0.951 | locus YBR229C, strain ROT2, stronger effect = lower value 0.951 | locus YBR231C, strain swc5, stronger effect = lower value 0.974 | locus YBR279W, strain paf1, stronger effect = lower value 0.96 | locus YCL011C, strain gbp2, stronger effect = lower value 0.912 | locus YCL016C, strain dcc1, stronger effect = lower value 0.92 | locus YCL029C, strain bik1, stronger effect = lower value 0.995 | locus YCL061C, strain MRC1, stronger effect = lower value 0.966 | locus YCL069W, strain vba3, stronger effect = lower value 0.982 | locus YCR088W, strain abp1, stronger effect = lower value 0.991 | locus YDL005C, strain med2, stronger effect = lower value 0.991 | locus YDL035C, strain GPR1, stronger effect = lower value 0.91 | locus YDL040C, strain nat1, stronger effect = lower value 0.989 | locus YDL074C, strain BRE1, stronger effect = lower value 1.01 | locus YDL101C, strain DUN1, stronger effect = lower value 0.987 | locus YDL134C, strain PPH21, stronger effect = lower value 0.974 | locus YDL185W, strain tfp1, stronger effect = lower value 0.988 | locus YDL192W, strain arf1, stronger effect = lower value 0.974 | locus YDR001C, strain nth1, stronger effect = lower value 0.971 | locus YDR069C, strain doa4, stronger effect = lower value 0.936 | locus YDR101C, strain arx1, stronger effect = lower value 1.01 | locus YDR137W, strain rgp1, stronger effect = lower value 0.945 | locus YDR150W, strain NUM1, stronger effect = lower value 0.943 | locus YDR159W, strain sac3, stronger effect = lower value 1 | locus YDR162C, strain NBP2, stronger effect = lower value 0.911 | locus YDR195W, strain ref2 0.984 | locus YDR297W, strain sur2, stronger effect = lower value 0.963 | locus YDR318W, strain mcm21, stronger effect = lower value 0.993 | locus YDR334W, strain swr1, stronger effect = lower value 0.92 | locus YDR335W, strain msn5, stronger effect = lower value 0.961 | locus YDR388W, stronger effect = lower value 1.01 | locus YDR392W, strain spt3, stronger effect = lower value 0.886 | locus YDR502C, strain sam2, stronger effect = lower value 1 | locus YEL003W, strain gim4, stronger effect = lower value 0.992 | locus YEL037C, strain rad23, stronger effect = lower value 0.977 | locus YEL061C, strain CIN8 (second series), stronger effect = lower value 0.977 | locus YEL061C, strain CIN8, stronger effect = lower value 0.978 | locus YER015W, strain faa2, stronger effect = lower value 0.965 | locus YER016W, strain bim1, stronger effect = lower value 0.987 | locus YER110C, stronger effect = lower value 0.971 | locus YER111C, strain swi4, stronger effect = lower value 0.995 | locus YER155C, strain BEM2 (second series), stronger effect = lower value 0.986 | locus YER155C, strain BEM2, stronger effect = lower value 1.02 | locus YER167W, strain BCK2, stronger effect = lower value 0.961 | locus YFR010W, strain ubp6, stronger effect = lower value 0.939 | locus YGL078C, strain dbp3, stronger effect = lower value 0.984 | locus YGL086W, strain mad1, stronger effect = lower value 0.958 | locus YGL167C, strain pmr1, stronger effect = lower value 0.954 | locus YGL173C, strain kem1, stronger effect = lower value 0.941 | locus YGL227W, strain vid30, stronger effect = lower value 0.979 | locus YGL240W, strain doc1, stronger effect = lower value 0.998 | locus YGL248W, strain PDE1, stronger effect = lower value 0.958 | locus YGL253W, strain hxk2, stronger effect = lower value 0.981 | locus YGR078C, strain PAC10, stronger effect = lower value 0.907 | locus YGR135W, strain pre9, stronger effect = lower value 0.973 | locus YGR229C, strain SMI1, stronger effect = lower value 0.917 | locus YGR252W, strain gcn5, stronger effect = lower value 0.908 | locus YHR013C, strain ard1, stronger effect = lower value 0.894 | locus YHR027C, strain rpn1, stronger effect = lower value 0.95 | locus YHR030C, strain SLT2, stronger effect = lower value 0.981 and 1.04 | locus YHR079C, strain IRE1 (second series), stronger effect = lower value 1 | locus YHR079C, strain IRE1, stronger effect = lower value 1.05 | locus YHR094C, strain hxt1, stronger effect = lower value 0.999 | locus YHR129C, strain ARP1, stronger effect = lower value 0.985 | locus YHR142W, strain chs7, stronger effect = lower value 0.913 | locus YHR200W, strain rpn10, stronger effect = lower value 0.981 | locus YIL066C, strain RNR3, stronger effect = lower value 0.882 | locus YIL073C, strain SPO22, stronger effect = lower value 0.793 | locus YIL125W, strain kgd1, stronger effect = lower value 0.99 | locus YIR030C, strain dcg1, stronger effect = lower value 0.987 | locus YJL092W, strain hpr5, stronger effect = lower value 0.966 | locus YJL095W, strain BCK1 (second series), stronger effect = lower value 0.965 | locus YJL095W, strain BCK1, stronger effect = lower value 1.02 | locus YJL115W, strain asf1, stronger effect = lower value 0.953 | locus YJL129C, strain trk1, stronger effect = lower value 0.973 | locus YJL134W, strain LCB3, stronger effect = lower value 0.976 | locus YJL154C, strain vps35, stronger effect = lower value 0.974 | locus YJL164C, strain tpk1, stronger effect = lower value 0.979 | locus YJL166W, strain qcr8, stronger effect = lower value 0.927 | locus YJL168C, strain set2, stronger effect = lower value 0.995 | locus YJL187C, strain SWE1 (second series), stronger effect = lower value 0.985 | locus YJL187C, strain SWE1, stronger effect = lower value 0.978 | locus YJR043C, strain POL32, stronger effect = lower value 0.967 | locus YJR066W, strain TOR1, stronger effect = lower value 0.99
